KB-3-1 tox: kills parental KB-3-1 adenocarcinoma cells. KB-3-1 viability, CellTiter-Glo ATP luminescence, 72 h. Potency, µM (doses to about 46.1 µM), most hits filed as cytotoxic. hit rate 1.4% among 400,000; also: nearly all actives have a fitted effect of over 60% in size
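Parental KB-3-1 adenocarcinoma cells in phenol-red-free DMEM with 10% FBS were pin-treated with compounds at several concentrations, incubated 72 h at 37 °C, and viability read by CellTiter-Glo luminescence; concentration-effect curves were fitted after normalization.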
KB-V1 MDR tox: kills drug-selected multidrug resistant KB-V1 cells | Potency, µM (highest dose often 46.1 µM), usual class: cytotoxic | hit rate 3.4% among 400,000 | KB-V1 MDR cells viability, CellTiter-Glo, 72 h | AID 1347076; also: nearly all actives have a fitted effect of over 60% in size
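KB-V1 MDR subline cells in DMEM (phenol-red free, 10% FBS) exposed to compounds in qHTS concentration series for 72 h at 37 degrees C. Viability read by CellTiter-Glo luminescence; concentration-effect curves fitted after normalization and correction.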
MCF10A rereplic: inducers of DNA re-replication in MCF 10A breast cells; hit rate 2.9% among 350,000; Potency, µM (doses to about 46.1 µM), hits mostly activators; MCF 10A DNA re-replication, Hoechst nuclear intensity, 48 h; AID 624296; also: nearly all actives have a fitted effect of over 50% in size
SW480 rerep: induces DNA re-replication in SW480 colon adenocarcinoma cells; SW480 DNA re-replication, Hoechst DNA content imaging, 48 h; Potency, µM (titrated, usually from 46.1 µM), actives largely listed as activators; hit rate 1.8% among 340,000; AID 624297; also: nearly all actives have a fitted effect of over 55% in size
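Per well, 250 cells were exposed to pinned compound for 48 hr. Nuclear DNA was visualised with Hoechst (40 min, 37 C) and total object intensity recorded by fluorescence scanning.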
TSG101-PTAP inh: blocks PTAP/TSG101 interaction to inhibit HIV-1 budding; Q99816; Fluorescence polarization, FITC-PTAP peptide / Tsg101 binding; Potency, µM (highest dose often 115 µM), actives largely listed as inhibitors; 340,000 tested, under 10 active; AID 493005; active = well fitted inhibition curve with a large enough effect in the main read-out, with a control signal flat, not every such curve was filed as active; inconclusive = small, poorly fitted or top-dose-only effect, or effect the other way, or a change in a side signal; inactive = no such curve, though single readings can be large or run the other way
Target sequence (Q99816 whole entry, looked up): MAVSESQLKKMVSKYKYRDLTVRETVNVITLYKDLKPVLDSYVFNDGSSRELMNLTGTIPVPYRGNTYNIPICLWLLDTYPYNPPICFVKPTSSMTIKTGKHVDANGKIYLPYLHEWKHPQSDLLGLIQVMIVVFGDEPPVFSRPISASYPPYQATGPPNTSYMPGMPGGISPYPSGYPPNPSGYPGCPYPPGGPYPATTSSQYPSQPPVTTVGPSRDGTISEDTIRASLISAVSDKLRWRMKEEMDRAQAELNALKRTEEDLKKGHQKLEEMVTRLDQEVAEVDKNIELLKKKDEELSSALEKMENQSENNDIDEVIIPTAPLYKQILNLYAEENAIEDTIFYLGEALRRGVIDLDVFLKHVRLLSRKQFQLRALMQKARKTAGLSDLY
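Steps: Tsg101 binding domain dispensed (10 uM final), compounds pinned in DMSO, FITC-labeled PTAP-motif peptide added (50 nM final); after 20 min binding at room temperature, polarization measured.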
PINK1 modulator: modulators of PINK1 expression; Potency, µM (top dose mostly 76.6 µM), actives largely listed as activators; PINK1 immunofluorescence, high-content cytometry, 24 h; hit rate 0.2% among 410,000; active = well fitted activation curve with a large enough effect; inconclusive = small, poorly fitted or top-dose-only effect; cell line not stated here; also: nearly all actives have a fitted effect of over 65% in size
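PINK1 protein level read as immunofluorescence by microplate cytometer in a fixed, stained stable cell line after 24 h exposure to five compound concentrations, with CCCP as control.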
Numbers stand for hits; . = inactive; ? = inconclusive; / = not tested or not shown; ! = not confirmed by another sample. Only some compounds are listed: those with a hit (about 6.8% of all), similar ones and a draw of the others. Unless noted, calls follow the shape of the dose curve; as a rule, active = well fitted curve in the direction sought with a large enough effect; inconclusive = small, poorly fitted or top-dose-only effect, or another doubt; inactive = no such curve, though single readings can be large; an effect the other way counts as inactive or inconclusive.

SMILES	KB-3-1 tox	KB-V1 MDR tox	MCF10A rereplic	SW480 rerep	TSG101-PTAP inh	PINK1 modulator
Nc1c(C(=O)NCC2CCCO2)c2nc3ccccc3nc2n1-c1ccccc1 (stereo unspecified)	.	?	?	?	.	.
Cc1cccc(-n2c(C)cc(C(=O)C(=O)Nc3nncs3)c2C)c1	.	?	/	/	/	.
Cc1ccc2[nH]c3c(c2c1)CN(C(=O)CN1c2ccc(F)cc2CCC1C)CC3 (stereo unspecified)	?	?	?	?	.	.
CCN(Cc1ccncc1)Cc1ccc2c(c1)CN(C(=O)c1cccc3c(C)c(C)[nH]c13)CCO2	/	/	/	/	/	.
CC(C)(C)c1ccc(C(=O)Nc2cccc3ncccc23)cc1	.	.	.	?	.	.
Cc1cc(NCCNC2=CC(=O)CCC2)nc2ccccc12	.	.	.	.	.	.
CC(C)CC(=O)N1CCN(S(=O)(=O)c2ccc(Cl)cc2)CC1	.	.	.	.	.	.
O=C(/C=C/c1ccccc1)NC(NC(=S)Nc1ccc(C(=O)O)cc1)C(Cl)(Cl)Cl (stereo unspecified)	.	.	.	.	.	.
COc1cccc(-n2c(SCc3ccccc3C)nc3c([nH]c4ccccc43)c2=O)c1	.	23µM	/	/	/	.
CC(C)CC(=O)Nc1ccc2c(c1)OCO2	.	.	.	.	.	.
CCc1c(C)nc(Nc2nc(C)c3cc(OC)ccc3n2)[nH]c1=O	.	?	?	.	.	.
CCC1CCCCN1CCCNC(=O)c1ccc2nc(N3CCC(C)CC3)sc2c1 (stereo unspecified)	?	.	.	18.4µM	.	.
CC(C)(C)C(=O)CSc1nc2ccsc2c(=O)n1Cc1ccccc1Cl	/	/	/	/	/	.
CCc1ccc(C(=O)CSC2=C(C#N)C(c3ccco3)C(C(C)=O)=C(C)N2)cc1 (stereo unspecified)	.	.	/	/	/	.
Cc1cccc(C)c1-n1c(C)cc(/C=N\Nc2ccc([N+](=O)[O-])cn2)c1C	.	.	5.2µM	?	.	.
CC1(C)C[C@@H]2C(=O)CCC3O[C@@]3(C)CCC21 (stereo partly specified)	/	/	/	/	/	.
CCN(CC)CCN1c2ccccc2Sc2ccc3ccccc3c21	.	.	?	18.4µM	.	.
NC[C@H](Cc1ccccc1)NCCCCC1CCCCC1	.	.	.	.	/	.
Cc1cccc2nc(-c3ccccn3)c(Nc3ccc(F)cc3)n12	.	?	/	/	/	.
COc1ccccc1CNc1nc(-c2ccco2)nn1S(C)(=O)=O	.	.	/	/	/	.
Cc1cc(C(=O)OCC(=O)N2CC(=O)Nc3ccccc32)c(C)n1-c1ccccc1	.	16µM	.	.	.	.
Cc1ccc(S(=O)(=O)NC2=C(N3CCN(c4ccccc4F)CC3)C(=O)c3ccccc3C2=O)cc1	?	?	.	.	.	.
CCN(CC(=O)Nc1cc(Cl)ccc1C)C(=O)CSCc1c(C)noc1C	.	.	.	6.5µM	.	.
CC(CC(=O)Nc1ccc2c(c1)c(=O)n(C)n2-c1ccccc1)c1ccccc1 (stereo unspecified)	4.61µM	10.3µM	/	/	/	.
CCOc1c(Cl)cc(CNc2ccc3[nH]c(=O)[nH]c3c2)cc1OC	.	.	/	/	/	.
SMILES	KB-3-1 tox	KB-V1 MDR tox	MCF10A rereplic	SW480 rerep	TSG101-PTAP inh	PINK1 modulator
COc1ccccc1-c1cc(SC)c(C#N)c(=O)o1	.	.	7.3µM	18µM	.	.
Cc1ccc(-c2c[n+]3c(n2-c2ccccc2)SCC3)cc1	3.3µM	.	.	.	.	.
CN1CCN(CCCN2c3ccccc3Sc3ccc(C(F)(F)F)cc32)CC1	?	20.6µM!	23.1µM	?	.	.
COc1ccc(NC(=O)CSc2cn(CCNC(=O)c3c(F)cccc3F)c3ccccc23)cc1	.	.	/	/	/	.
CC(C)C(NC(=O)c1ccccc1)C(=O)OCc1cc([N+](=O)[O-])cc2c1OCOC2 (stereo unspecified)	.	.	.	.	.	.
Cc1nc2sc(C(=O)Nc3ccc(F)cc3)c(N)c2c(-c2ccc(Br)cc2)c1C(=O)Nc1ccc(Cl)cc1	.	?	/	/	/	.
COc1ccc(-c2csc(Cc3nnc(N4CCOCC4)n3-c3ccccc3)n2)cc1	.	18µM	.	.	.	.
Cc1cc(N/N=C/c2cccc(Br)c2)nc2ccccc12	.	20.6µM	.	.	.	.
CCOc1ccc(OCC)c(NC(=O)C2COc3ccccc3O2)c1 (stereo unspecified)	.	21µM	?	.	.	.
Cc1ccccc1NC(=O)CCC(=O)N/N=C/c1cc([N+](=O)[O-])ccc1O	.	21µM	?	?	.	.
Cc1ccc(C(=O)Nc2cc3c(cc2C)n(C)c(=O)c(=O)n3C)cc1	/	/	/	/	/	.
CC(=O)c1ccc(-n2c(=O)[nH]c(=O)c3c(N)c(C(=O)c4ccc(Cl)cc4)sc32)cc1	.	.	?	18µM	.	.
CSc1ccc(C(c2c(C(=O)O)[nH]c3ccccc23)c2c(C(=O)O)[nH]c3ccccc23)cc1	.	.	21µM	?	.	.
COc1ccc(C2CC(=O)c3c([nH]c(C(=O)OC4CCC(C)CC4)c3C)C2)cc1OC (stereo unspecified)	/	/	/	/	/	.
COc1ccc(-c2cc3nc(C)c(CCC(=O)NCc4ccco4)c(C)n3n2)c(OC)c1	.	4.6µM	.	.	.	.
O=S(=O)(c1cccc(F)c1)N1CCN(c2nc(-c3cccs3)nc3ccccc23)CC1	.	.	/	/	/	.
O=C1CC(c2ccccc2)Cc2nc(NCc3ccco3)ncc21 (stereo unspecified)	.	16µM	.	?	.	.
CCOC(=O)N1CCN(C(=O)c2ccc(N(Cc3ccc(C)cc3)S(C)(=O)=O)cc2)CC1	.	18.4µM	.	.	.	.
CCn1c(SCC(=O)C(C)(C)C)nnc1-c1ccccn1	.	?	23µM	.	.	.
N#CCCn1cc(C(=O)Nc2cccc(C(=O)O)c2)c(-c2ccc(Cl)cc2)n1	.	.	.	4.11µM	.	.
Cc1ccc(NC(=O)CSc2nc3ccc(NC(=O)COc4ccc(C)cc4)cc3s2)cc1	?	?	/	/	/	.
CCOC(=O)c1c(C)[nH]c(C)c1S(=O)(=O)N1CCC(C(=O)Nc2ccccc2CC)CC1	.	?	/	/	/	.
O=C(Nc1cccnc1Cl)c1ccc(Cl)c([N+](=O)[O-])c1	.	.	.	23µM	.	.
O=C(C1CN(C(=O)c2cc3cc(Cl)ccc3o2)c2ccccc2O1)N1CCCCC1 (stereo unspecified)	?	21µM	?	.	.	.
C/C(=N\NC(=O)CC#N)c1cc2ccc(O)cc2oc1=O	.	.	9.2µM	21µM	?	.
CC12CCC(C/C1=N\N=C1\NC(=O)/C(=C\c3ccc(Cl)cc3)S1)C2(C)C (stereo unspecified)	?	?	5.2µM	?	.	.
Cc1ccc(C)c(NC(=O)CCc2nc3cccnc3n2Cc2cccs2)c1	.	.	/	/	/	.

Screening data deposited in PubChem BioAssay by National Center for Advancing Translational Sciences (NCATS).
